CHO-K1 Ca PAM: nonselective calcium activators in parental CHO-K1 cells, primary screen, counter-screen for M1 PAM project, cell-based, Fluo-8 calcium fluorescence, full deck, 1536-well; ATP EC20; 0% at ATP EC20, 100% at ATP max; activation, % at 3 µM; hit rate 0.02% among 360,000;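 active = activation above the run cutoff, the mean activation of all test compounds plus 3 SD, cut at about 40% in these data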;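 also: peak over basal fluorescence ratio in a 140 s read after ATP addition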
TMEM16A inh: TMEM16A chloride channel inhibitors, primary screen, cell-based, HTS. Anoctamin-1 (Mus musculus), Q8BHY3. HEK293 TMEM16A/YFP iodide influx fluorescence, ionomycin. normalized B-score (activity score, 25-100; higher = stronger inhibition) at 10 µM. hit rate 1.2% among 310,000. AID 588511, 2011;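 active = ratio plate-corrected score three or more library SD toward inhibition, starting fluorescence score within five deviations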;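 also: score derived from kinetic fluorescence span divided by baseline fluorescence per well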
CHO-K1 Ca antag: M1 antagonist counterscreen hit in parental CHO-K1 cells; ATP-induced calcium, Fluo-8 fluorescence; inhibition, % at 3 µM; hit rate 0.6% among 360,000; AID 602250;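 active = inhibition above a per-plate cutoff, the plate's mean sample inhibition plus 3 SD, cut at about 24% in these data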
M1 ag parental: counter-screen for M1 agonists: effect in parental CHO-K1 cells. hit rate 0.48% among 360,000. Fluo-8 calcium fluorescence; scaled to maximal ATP response, vehicle zero. activation, % at 3 µM. AID 602248, 2012; in the data active = activation above about 15%;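 also: untransfected CHO-K1 host cells lacking M1 receptor as counterscreen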
NTR1 ag: agonists of human NTR1, primary screen, imaging, U2OS cells, beta-arrestin-GFP, high content; hit rate 0.17% among 330,000; activation, % at 20 µM; NTR1-U2OS beta-arrestin-GFP spot imaging, agonist mode;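 active = activation at or above 40% of the spot to cytoplasm intensity ratio, with at least 20 cells analyzed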
Target sequence (P30989 whole entry, looked up): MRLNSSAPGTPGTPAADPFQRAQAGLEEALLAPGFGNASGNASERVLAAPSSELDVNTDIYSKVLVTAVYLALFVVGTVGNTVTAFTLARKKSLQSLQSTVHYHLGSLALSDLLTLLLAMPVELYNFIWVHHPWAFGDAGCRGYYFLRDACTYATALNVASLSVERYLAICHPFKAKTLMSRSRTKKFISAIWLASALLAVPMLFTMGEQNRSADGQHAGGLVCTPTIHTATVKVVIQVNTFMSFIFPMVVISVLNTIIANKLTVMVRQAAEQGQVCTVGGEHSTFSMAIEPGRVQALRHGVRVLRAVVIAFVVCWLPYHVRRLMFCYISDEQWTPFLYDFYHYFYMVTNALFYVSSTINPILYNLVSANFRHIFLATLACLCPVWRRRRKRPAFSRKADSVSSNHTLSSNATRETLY
TMEM16A act: TMEM16A chloride channel activators or potentiators, primary screen, cell-based, HTS; B-score at 10 µM; HEK293 TMEM16A/YFP-H148Q/I152L, iodide quench fluorescence; hits give low values; AID 623877, 2012; hit rate 0.3% among 340,000;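 active = fluorescence-ratio B-score plate-corrected deviation score at least 3 library SD below zero, with starting fluorescence score within 5 deviations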;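 also: channel opened by trigger with iodide after compound preincubation; score built on the fluorescence ratio of max minus min over baseline; more negative score means more quench and so TMEM16A activation or potentiation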
TMEM16A reconf: TMEM16A chloride channel inhibitors, confirmation, cell-based, re-confirmation; shares compounds with TMEM16A inh; hit rate 39% among 2,300; inhibition, % at 10 µM; HEK293 TMEM16A/YFP-H148Q, iodide quench fluorescence; ionomycin added to raise cell calcium;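 active = mean duplicate percent inhibition, scaled so buffer wells are 0 and the reference blocker 100, over three buffer SD above buffer mean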
HEK293 Ca mobil: calcium mobilization in TMEM16A/YFP HEK293 cells, confirmation, counter-screen for TMEM16A inhibitor project; shares compounds with TMEM16A inh; Fluo4 calcium mobilization; calcium response (% of ionomycin), % at 10 µM; hit rate 2% among 2,300;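 active = duplicate-averaged calcium signal over 20% of the ionomycin maximum, relative to buffer baseline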;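 also: each well's signal is peak minus trough fluorescence divided by its pre-addition baseline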
YFP-HEK293 quench: iodide YFP quench changes in parental YFP-HEK293, counter-screen for TMEM16A inhibitor project, cell-based. shares compounds with TMEM16A inh. ionomycin. YFP ratio F(max-min)/F0 at 10 µM. 2,300 tested, under 10 active. AID 652233, 2013;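 active = yellow fluorescent protein signal ratio exceeding the buffer control mean by over 5 SD of those controls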;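 also: ratio is mean of duplicate wells from kinetic YFP trace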
ClC-1 rat inh: ClC-1 chloride channel inhibition, selectivity assay for TMEM16A inhibitor project, cell-based, voltage-dependent ClC-1 | shares compounds with TMEM16A inh | 2,300 tested, under 10 active | ratio percent, % at 10 µM | CHO ClC-1-YFP, iodide influx fluorescence quench; iodide control reads 0, buffer control 100 | AID 652236, 2013;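 active = duplicate-mean ratio percent above the mean of iodide-only control wells, which defines zero, plus 5 of their SD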;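 also: higher percent means stronger block of ClC-1 iodide influx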
Of the large screens only hits and unclear results are named; the others gave an inactive call (follow-up assays come after a bar, where shown). Only some compounds are listed: those with a hit (about 2.2% of all), similar ones and a draw of the others.

CSc1cc(SC)ncn1	none (no result: TMEM16A inh, NTR1 ag)
CC(C)OCCCn1c(=NC(=O)c2ccncc2)c(C#N)cc2c(=O)n3ccccc3nc21	TMEM16A inh 25 | TMEM16A reconf inactive | HEK293 Ca mobil 28% | YFP-HEK293 quench inactive | ClC-1 rat inh inactive
Cc1ccc(-c2noc(CCCC(=O)NC3CCCC3)n2)cc1	TMEM16A inh 25 | TMEM16A reconf inactive | HEK293 Ca mobil inactive | YFP-HEK293 quench inactive | ClC-1 rat inh inactive
Cc1onc(-c2ccccc2Cl)c1C(=O)Nc1cccc(-c2cn3cccnc3n2)c1	TMEM16A inh 25 | TMEM16A reconf inactive | HEK293 Ca mobil inactive | YFP-HEK293 quench inactive | ClC-1 rat inh inactive
Cc1ccc(Cn2cc(CN3CC(N4CCN(C5CCN(C)CC5)CC4)CS3(=O)=O)nn2)cc1 (stereo not given)	none (no result: TMEM16A inh, NTR1 ag, TMEM16A act)
CCOc1cc(S(=O)(=O)NCc2ccccn2)c(C)cc1C	TMEM16A inh 100 (no result: CHO-K1 Ca PAM, CHO-K1 Ca antag, M1 ag parental, TMEM16A act) | TMEM16A reconf inactive | HEK293 Ca mobil inactive | YFP-HEK293 quench inactive | ClC-1 rat inh inactive
O=C(Nc1nc(-c2cc(Cl)sc2Cl)cs1)c1ccc(Br)s1	TMEM16A inh 25 | TMEM16A reconf inactive | HEK293 Ca mobil inactive | YFP-HEK293 quench inactive | ClC-1 rat inh inactive
C=CCn1c(=O)c(C(=O)Nc2ccc(C)cc2)c(O)c2ccccc21	none | TMEM16A reconf inactive | HEK293 Ca mobil inactive | YFP-HEK293 quench inactive | ClC-1 rat inh inactive
Cc1cc(C)c(C#N)c(SCc2nnc(-c3ccccc3[N+](=O)[O-])o2)n1	none
CC(C)OC(=O)c1c(NS(=O)(=O)c2ccccc2)sc2c1CCCC2	TMEM16A inh 100 | TMEM16A reconf 72% | HEK293 Ca mobil inactive | YFP-HEK293 quench inactive | ClC-1 rat inh inactive
Cc1c(C2(O)CCCCC2)[nH]c2cc(C(F)(F)F)ccc12	none (no result: TMEM16A inh)
CCc1c(C(=O)Nc2nnc(C3CC3)s2)csc1C	TMEM16A inh 100 | TMEM16A reconf inactive | HEK293 Ca mobil inactive | YFP-HEK293 quench inactive | ClC-1 rat inh inactive
CCOC(=O)c1cc2c(nc1N)CC(C)(C)OC2	none
O=C(NCC(O)c1ccccc1)c1ccc(Cl)c(S(=O)(=O)N2CCCCC2)c1 (stereo not given)	TMEM16A inh 25 | TMEM16A reconf inactive | HEK293 Ca mobil inactive | YFP-HEK293 quench inactive | ClC-1 rat inh inactive
Cc1cc(C(=O)OC(C)C(=O)Nc2nc(-c3ccccc3)cs2)c(C)o1 (stereo not given)	TMEM16A inh 25 | TMEM16A reconf inactive | HEK293 Ca mobil inactive | YFP-HEK293 quench inactive | ClC-1 rat inh inactive
Cc1cccc(NC(=O)CNC(=O)c2cccc(-n3cccc3)c2)c1C	none
O=C(NCCn1cc(SCc2ccccc2)c2ccccc21)c1ccccc1F	TMEM16A inh 25 | TMEM16A reconf inactive | HEK293 Ca mobil inactive | YFP-HEK293 quench inactive | ClC-1 rat inh inactive
CC(C)C[C@@H](CN1CCC[C@H]1CN1C(=O)C(=O)NC[C@@H]1Cc1ccc(O)cc1)N1C[C@H](Cc2ccccc2)N(CC2CCCCCC2)C(=O)C1=O	none (no result: TMEM16A inh, NTR1 ag, TMEM16A act)
Cc1cc(C)nc(SCC(=O)Nc2ccc(N3CCOCC3)c(Cl)c2)n1	TMEM16A inh 100 | TMEM16A reconf inactive | HEK293 Ca mobil inactive | YFP-HEK293 quench inactive | ClC-1 rat inh inactive
CCOc1ccc(C(=O)N2CCC(C(=O)c3ccc4c(c3)OCCO4)CC2)cc1	TMEM16A inh 100 | TMEM16A reconf inactive | HEK293 Ca mobil inactive | YFP-HEK293 quench inactive | ClC-1 rat inh inactive
CCOC(=O)c1ccccc1NC(=O)CSc1nc(N)cc(N)n1	none
CCCC1(C(=O)O)NC(c2ccccc2O)C2C(=O)N(Cc3ccccc3)C(=O)C21 (stereo not given)	TMEM16A inh 100 | TMEM16A reconf inactive | HEK293 Ca mobil inactive | YFP-HEK293 quench inactive | ClC-1 rat inh inactive
N=c1c(C(=O)NC2CCCCC2)cc2c(=O)n3ccccc3nc2n1Cc1ccco1	none
CCc1ccccc1Nc1nc(N)nc(COC(=O)c2c(C)noc2C)n1	none (no result: TMEM16A inh)
Cc1ccc(Sc2ncccc2COC(=O)Nc2ccccc2)cc1	TMEM16A inh 100 | TMEM16A reconf inactive | HEK293 Ca mobil inactive | YFP-HEK293 quench inactive | ClC-1 rat inh inactive
O=C(Nc1cccnc1)c1ccc(Cl)c(S(=O)(=O)N2CCCCCC2)c1	TMEM16A inh 25 | TMEM16A reconf 29.5% | HEK293 Ca mobil inactive | YFP-HEK293 quench inactive | ClC-1 rat inh inactive
COc1ccc(NC(=O)c2ccc(Cc3ccc(C)cc3)o2)cc1	TMEM16A inh 25 | TMEM16A reconf inactive | HEK293 Ca mobil inactive | YFP-HEK293 quench inactive | ClC-1 rat inh inactive
O=C(CSc1nnc(Cn2nnc3ccccc32)o1)Nc1cccc(Cl)c1	none
O=C(Nc1ccc(Br)cc1)c1cccc(S(=O)(=O)Nc2cnc3ccccc3c2)c1	TMEM16A inh 100 | TMEM16A reconf 45% | HEK293 Ca mobil inactive | YFP-HEK293 quench inactive | ClC-1 rat inh inactive
Cc1cc(=O)[nH]c(NNC(=O)c2ccc(Cl)cc2)n1	none (no result: TMEM16A inh, NTR1 ag, TMEM16A act)
O=C(Nc1cccc(Cl)c1)N1CCN(Cc2ccccc2)CC1	TMEM16A inh 100 | TMEM16A reconf inactive | HEK293 Ca mobil inactive | YFP-HEK293 quench inactive | ClC-1 rat inh inactive
O=C(CSc1nc2ccccc2o1)Nc1ccc(N2CCOCC2)c(Cl)c1	TMEM16A inh 100, CHO-K1 Ca antag 28 | TMEM16A reconf 24% | HEK293 Ca mobil inactive | YFP-HEK293 quench inactive | ClC-1 rat inh inactive
O=C(CCC1CCCC1)c1c(O)c2ccccc2oc1=O	TMEM16A inh 100 | TMEM16A reconf 34.0% | HEK293 Ca mobil 58.5% | YFP-HEK293 quench inactive | ClC-1 rat inh inactive
O=C(O)c1ccc2c(=O)n(Cc3ccccc3)c(SCc3ccc([N+](=O)[O-])cc3)nc2c1	TMEM16A inh 25 | TMEM16A reconf 19% | HEK293 Ca mobil inactive | YFP-HEK293 quench inactive | ClC-1 rat inh inactive
